{"source": "ChEMBL document CHEMBL3988442", "about": "“University of Dundee, Small-Polar-MMV Screening Library” (2021)", "note": "Out of some 48,000 compounds screened, about 13,000 (27%) showed an effect of 50% or more. The list shows a part of the results."}
{"test_system": "Wolbachia pipientis", "assay": "Anti-Wolbachia Cell-Based Screen", "type": "functional", "parameters": "scale not given: in the data most compounds retested in dose-response had high values", "conditions": "5 µM", "units": {"Percent Effect": "%"}}
{"smiles": "Cc1cc(C)c2c(N(C)CC3CCN(CC(C)C)C3)ncnc2n1", "note": "(stereo not given)", "Percent Effect": 16}
{"smiles": "OC(CN1CCOCC1)CN1CCc2c(ncn2C2CC2)C1", "note": "(stereo not given)", "Percent Effect": 4.204}
{"smiles": "CCc1nc2c(c(NCc3nc(-c4cccnc4)no3)n1)CCNCC2", "Percent Effect": -4.803}
{"smiles": "Cn1nc(CNC(=O)c2nc3ccccc3s2)c2c1CCOC2", "Percent Effect": -7.604}
{"smiles": "CCS(=O)(=O)N1CCC2(CC(=O)N(c3cnn(C)c3)C2)C1", "note": "(stereo not given)", "Percent Effect": -4.174}
{"smiles": "CCc1nnc2n1CCN(Cc1csc(-c3cnn(C)c3)n1)C2", "Percent Effect": -17.9}
{"smiles": "CC(C)NC(=O)[C@@H]1C[C@@H]2CCN(Cc3ccoc3)C[C@H]2O1.O=C(O)C(F)(F)F", "Percent Effect": 74.8}
{"smiles": "Cc1cccc(CN2CCc3onc(CN(C)C)c3C2)n1", "Percent Effect": 101.4}
{"smiles": "O=C(CN1CCCC(c2ncc[nH]2)C1)NCCCN1CCCCCC1=O", "note": "(stereo not given)", "Percent Effect": 11.49}
{"smiles": "CN(C)[C@@H]1CCN(c2ncc(F)cn2)[C@H]1Cc1ccncc1.O=C(O)C(F)(F)F.O=C(O)C(F)(F)F", "Percent Effect": 2.593}
{"smiles": "CN(C)CC(=O)N1Cc2nnn(C)c2C(COCC2CC2)C1", "note": "(stereo not given)", "Percent Effect": -6.376}
{"smiles": "CC(=O)N1CCN([C@@H]2CC[C@@H](N(C)C(=O)C3CCCCC3)[C@H]2O)CC1", "Percent Effect": 97.43}
{"smiles": "CC1CCN(CCNC(=O)C2CCN(C(=O)C(C)(C)C)CC2)CC1", "Percent Effect": 2.038}
{"smiles": "Cc1noc([C@@H]2C[C@H](NC(=O)Nc3ccccc3)CN2C)n1", "Percent Effect": 1.901}
{"smiles": "CN(Cc1nc2c(cnn2C)c(=O)[nH]1)Cc1ccccc1Cl", "Percent Effect": -1.712}
{"smiles": "CC(C)N1CC(C(=O)N2CCc3c(nc(CC4CC4)[nH]c3=O)C2)CC1=O", "note": "(stereo not given)", "Percent Effect": -6.23}
{"smiles": "CN(Cc1ccc(F)c(F)c1)C(=O)CCc1nc(-c2nnc[nH]2)no1", "Percent Effect": -9.092}
{"smiles": "N#Cc1cnc(NCc2cccc(C(=O)N3CCCC3)c2)c(Cl)c1", "Percent Effect": -5.94}
{"smiles": "CN(C)c1ncccc1CNCc1cccc(O)c1", "Percent Effect": 107.5}
{"smiles": "CCOCC1CN(Cc2cc(C)on2)Cc2cn(C)nc21", "note": "(stereo not given)", "Percent Effect": -1.224}
{"smiles": "Cc1ccc(-c2n[nH]cc2CNCC2CCc3nnc(C)n3C2)cc1", "note": "(stereo not given)", "Percent Effect": -17.97}
{"smiles": "Cc1cnn(CC2CCCN2CCc2nc3ccccc3c(=O)[nH]2)c1", "note": "(stereo not given)", "Percent Effect": -0.3603}
{"smiles": "O=C(NC1CCCN(c2ccc(OC(F)F)cc2)C1)c1c[nH]nn1", "note": "(stereo not given)", "Percent Effect": -1.773}
{"smiles": "O=C(NC1CC(=O)N(C2Cc3ccccc3C2)C1)c1csnn1", "note": "(stereo not given)", "Percent Effect": -8.023}
{"smiles": "OC1CCN(Cc2cc3c(cc2Br)OCCO3)CC1", "Percent Effect": 23.9}
{"smiles": "NC1(CNC(=O)c2cc3ccccc3[nH]2)CCCC1", "Percent Effect": 106.9}
{"smiles": "CC(=O)N1Cc2ccccc2C[C@H]1C(=O)N(C)Cc1ccccn1", "Percent Effect": -7.664}
{"smiles": "CN1CCC(NN2CCN(C)CC2)CC1", "Percent Effect": 4.594}
{"smiles": "O=C(CN1CCS(=O)(=O)CC1)NC1CCCOc2ccccc21", "note": "(stereo not given)", "Percent Effect": 0.4653}
{"smiles": "CN(C)C(=O)N1CCC(C(=O)N2CCOC(CC3CCCCC3)C2)CC1", "note": "(stereo not given)", "Percent Effect": 1.077}
{"smiles": "CC(C)=CCC1(CO)CCCN(Cc2cnc(N3CCOCC3)nc2)C1", "note": "(stereo not given)", "Percent Effect": -21.22}
{"smiles": "Cn1cc(C(=O)N2CCCC(Cc3cccc4ncccc34)C2)cn1", "note": "(stereo not given)", "Percent Effect": 153.9}
{"smiles": "CCc1cnc(N2C[C@H]3CCCC(N(C)Cc4ccccn4)[C@H]3C2)nc1", "note": "(stereo not given in full)", "Percent Effect": -24.97}
{"smiles": "COc1ccc(CCCC(=O)N2CCCC(n3cncn3)C2)cc1", "note": "(stereo not given)", "Percent Effect": -28.74}
{"smiles": "CCn1c(C)nnc1SCCNc1nc(C)ncc1S(C)(=O)=O", "Percent Effect": -10.91}
{"smiles": "Cc1nc(NC2(CN3CCCCC3)CCCCC2)c2cnn(C)c2n1", "Percent Effect": 98.05}
{"smiles": "Cc1nn(C)c(N2CCOCC2)c1CNCc1ccnc(N(C)C)c1", "Percent Effect": -0.1268}
{"smiles": "COCc1noc(-c2ccc(N(C)Cc3cc(C)no3)nc2)n1", "Percent Effect": -6.826}
{"smiles": "O=C(O)C(F)(F)F.O=C(c1ccccc1F)N1CCC2(CC1)CC(Oc1ccccn1)CO2", "note": "(stereo not given)", "Percent Effect": 109.1}
{"smiles": "CC(C)NC(=O)[C@@]12CCO[C@@H]1CCN(Cc1ccc3c(c1)OCO3)C2.O=C(O)C(F)(F)F", "Percent Effect": 90.31}
{"smiles": "CCN1CC(C(=O)NCc2nn(CC)c3ccccc23)CCC1=O", "note": "(stereo not given)", "Percent Effect": 10.79}
{"smiles": "COCCN1CCC(NCc2c(C)nn(C)c2N(C)C)CC1", "Percent Effect": -18.36}
{"smiles": "O=C(c1cccc2c1OCCO2)N1CCCC1Cn1cccn1", "note": "(stereo not given)", "Percent Effect": 5.303}
{"smiles": "CC(C)(C)n1ncc2c1NC(=O)CC2c1ccccc1", "note": "(stereo not given)", "Percent Effect": 1.075}
{"smiles": "c1cnn(CC2CCCN2c2ncnc3ccsc23)c1", "note": "(stereo not given)", "Percent Effect": 77.53}
{"smiles": "CN1CCOC(CNC(=O)CCCOc2ccccc2F)C1", "note": "(stereo not given)", "Percent Effect": -10.92}
{"smiles": "Cc1ccc2c(c1)C(NCc1nccn1Cc1ccccc1)CCCO2", "note": "(stereo not given)", "Percent Effect": -18.78}
{"smiles": "CCn1cc(NC(=O)C2CCN(CC(=O)N3CCOCC3)CC2)cn1", "Percent Effect": -4.13}
{"smiles": "CC(c1ncc(C(C)(C)C)o1)N1CCN(Cc2ccc(Cl)s2)CC1", "note": "(stereo not given)", "Percent Effect": -10.01}
{"smiles": "CC(C)C(=O)N1CCc2c(CN(C)Cc3ccco3)cncc2C1.Cl.Cl", "Percent Effect": 107}
{"smiles": "CC(C)[C@H](NC(=O)NC1CCS(=O)(=O)C1)C(=O)NCc1cccnc1", "note": "(stereo not given in full)", "Percent Effect": 1.711}
{"smiles": "c1csc(CN2CCc3nc(N4CCOCC4)nc(NC4CC4)c3C2)n1", "Percent Effect": -41.6}
{"smiles": "CC(C)[C@H]1CN(c2ccncc2)C[C@@H]1NS(=O)(=O)N(C)C", "Percent Effect": 113.1}
{"smiles": "COCC1(Nc2nc(C)nc3c2cnn3C)CCCC1", "Percent Effect": 115.3}
{"smiles": "CN(CCCc1cnn(C)c1)Cc1cc2n(n1)CCNC2", "Percent Effect": 121.7}
{"smiles": "CC(=O)N1CC[C@H]2CC(=O)N(C3CCCCC3)CC[C@H]2C1", "Percent Effect": -3.423}
{"smiles": "Cc1cc(=O)[nH]c(CCNC(=O)C(c2ccc(F)cc2)N(C)C)n1", "note": "(stereo not given)", "Percent Effect": 1.632}
{"smiles": "CS(=O)(=O)c1nccn1CCOc1ccc(F)cc1Cl", "Percent Effect": 1.333}
{"smiles": "Cc1nc(CN2CCCC(NCc3sccc3C)C2)no1", "note": "(stereo not given)", "Percent Effect": 84.94}
{"smiles": "O=S(=O)(c1cc(F)ccc1F)n1cc(Cl)cn1", "Percent Effect": 95.85}
{"smiles": "CCN(CC)c1ccc2ccc(C(=O)N(CCOC)CCOC)cn12.O=C(O)C(F)(F)F", "Percent Effect": 4.611}
{"smiles": "CC1CN(C(=O)c2cscn2)c2ccccc2S1", "note": "(stereo not given)", "Percent Effect": -14.12}
{"smiles": "CCOC1CCCN(C(=O)c2cnc3c(cnn3C3CCCC3)c2)C1", "note": "(stereo not given)", "Percent Effect": -8.504}
{"smiles": "Cc1noc(C[C@@H]2COC[C@H]3CN(C(=O)C4=CCCC4)C[C@@H]23)n1", "Percent Effect": -8.987}
{"smiles": "COc1cccc(NC(=O)c2nc3ccccc3n(C)c2=O)c1", "Percent Effect": 124.2}
{"smiles": "O=C(C1CCCO1)N1CCc2onc(-c3ccc(Cl)cc3)c2C1", "note": "(stereo not given)", "Percent Effect": 0.5907}
{"smiles": "Cc1ccc(O)c(C(=O)N2CCCC2c2nncn2CC(C)C)c1", "note": "(stereo not given)", "Percent Effect": -6.935}
{"smiles": "CN(C)c1ccc(-c2cccc(-c3ccn(CCCO)n3)c2)nn1", "Percent Effect": 106.7}
{"smiles": "CC(C)n1[nH]c(=O)c2c1NC(=O)CC2c1ccc2ncccc2c1", "note": "(stereo not given)", "Percent Effect": 8.497}
{"smiles": "O=C1CCC(=O)N1CCN1CCN(c2cc(F)ccc2F)CC1", "Percent Effect": -16.23}
{"smiles": "CCN(CC(=O)NC(C)C)C(=O)c1csc(Cc2ccccc2)n1", "Percent Effect": -19.99}
{"smiles": "Cc1ccc(=O)n(CC2(O)CCN(Cc3cccs3)CC2)n1", "Percent Effect": 102.3}
{"smiles": "CCN(CC(=O)NC(C)C)S(=O)(=O)N1CCCC(C)C1", "note": "(stereo not given)", "Percent Effect": -4.686}
{"smiles": "COc1cc(CO)ccc1OCc1nc(C(C)C)no1", "Percent Effect": -5.276}
{"smiles": "Clc1cccc(CNC2CCN(CCc3ccncc3)CC2)c1", "Percent Effect": -6.723}
{"smiles": "Fc1ccc(CN2CCO[C@H]3[C@H](OCC4CC4)CC[C@@H]32)cc1.O=C(O)C(F)(F)F", "Percent Effect": 2.778}
{"smiles": "Cc1ncncc1C(=O)N1C[C@H]2CC[C@@H]1CN(C(=O)c1ccncc1)C2", "Percent Effect": -6.558}
{"smiles": "COc1ccc(NC(=O)Cn2nc(C)c(C)cc2=O)cc1", "Percent Effect": -2.265}
{"smiles": "CCc1nc(C)c(CN2CCOC(Cc3ccccc3Cl)C2)[nH]1", "note": "(stereo not given)", "Percent Effect": 16.37}
{"smiles": "COCCn1cc2c(n1)C(CNCc1ccco1)OCC2.O=C(O)C(F)(F)F.O=C(O)C(F)(F)F", "note": "(stereo not given)", "Percent Effect": 3.436}
{"smiles": "CC(NC(=O)N(C)Cc1ccc2c(c1)OCO2)c1nncn1C", "note": "(stereo not given)", "Percent Effect": 16.38}
{"smiles": "CC(C)CCN1C[C@H]2C[C@H](C(=O)NCC(C)C)[C@@H](C1)O2.O=C(O)C(F)(F)F", "Percent Effect": 100.1}
{"smiles": "CCNC(=O)N1CC[C@H]2CC(=O)N(C3CCCCC3)CC[C@H]2C1", "Percent Effect": 0.2272}
{"smiles": "Cn1ccnc1COc1ccc(CSc2nnnn2C2CC2)cc1", "Percent Effect": -14.27}
{"smiles": "Cc1nn(C)c(C)c1C1CCCN1Cc1nc2ccccc2n1C", "note": "(stereo not given)", "Percent Effect": 136.2}
{"smiles": "c1ccc(-c2nc(CN3CCCC(Cn4cncn4)C3)no2)cc1", "note": "(stereo not given)", "Percent Effect": -1.614}
{"smiles": "O=C1CCC2(CCCN(C(=O)c3cnccn3)CC2)N1", "note": "(stereo not given)", "Percent Effect": -28.51}
{"smiles": "O=C(c1ccc[nH]1)N1CCCC2(CCN(c3ccsc3)C2=O)C1", "note": "(stereo not given)", "Percent Effect": -3.1}
{"smiles": "O=C(NCC1(Sc2ccccc2)CC1)c1ccc(=O)[nH]n1", "Percent Effect": 98.28}
{"smiles": "Cc1nnc(CN2CCN(CCOc3ccccc3C#N)CC2)n1C", "Percent Effect": -3.944}
{"smiles": "C=C(C)CN(CC)Cc1nc(C)no1", "Percent Effect": 10.24}
{"smiles": "CCNc1nc2c(s1)C(=O)CN(C(=O)NCCc1ccccc1)C2", "Percent Effect": -10.47}
{"smiles": "COc1ccc(C2CCCN2S(=O)(=O)N(C)CC(C)C)cc1", "note": "(stereo not given)", "Percent Effect": -5.01}
{"smiles": "CN(C)c1nc2c(c(N3CCC(O)CC3)n1)CN(CC1CCNC1)CC2", "note": "(stereo not given)", "Percent Effect": -8.406}
{"smiles": "CNC(=O)CN([C@H]1C[C@H]2CCOC[C@H]2C1)S(=O)(=O)c1ccccc1", "Percent Effect": 119.6}
{"smiles": "CC(C)Cc1cc(CNC(=O)c2cccc3c2OCC3)no1", "Percent Effect": -12.78}
{"smiles": "COc1ccc(-n2cnnc2SCC(C)(C)O)cn1", "Percent Effect": -5.422}
{"smiles": "Cc1cccc(CO[C@H]2CN(c3nnc(C)s3)[C@@H]3CCCO[C@H]23)n1.O=C(O)C(F)(F)F.O=C(O)C(F)(F)F", "Percent Effect": -4.881}
{"smiles": "CC[C@@H]1N(Cc2ccc(F)cc2)CCC[C@]12CCC(=O)N2C.O=C(O)C(F)(F)F", "Percent Effect": 88.6}
{"smiles": "CCN1C(=O)CCCC12CCCN(C(=O)c1ccncc1F)C2.O=C(O)C(F)(F)F", "note": "(stereo not given)", "Percent Effect": 112.1}
{"smiles": "CC(C)CC1(C(=O)NCc2nncn2C2CC2)CCC1", "Percent Effect": -7.53}
{"smiles": "Cn1c(CC2CCS(=O)(=O)C2)nnc1SCCOc1cccc(Cl)c1", "note": "(stereo not given)", "Percent Effect": -0.5002}
{"smiles": "CNC(=O)C1(C)CN(Cc2cn(C)c3ccc(F)cc23)CCO1", "note": "(stereo not given)", "Percent Effect": 119.3}
{"smiles": "Cc1ncsc1C(=O)NCCOc1ncc(Cl)cc1Cl", "Percent Effect": 21.09}
{"smiles": "COc1cc(C(C)=O)ccc1OCC(=O)c1cccn1C", "Percent Effect": 70.23}
